# Test results reported in the supplement of paper PMC10849652.
# Of roughly 8,800 targets only a part is listed; those with a hit were picked by preference. About 0.5% of all pairs of compound and target were hits. A number with no mark means an inactive call.
# Tests used:
# Assay in all cases: log2 fold change, soluble protein after heating vs DMSO (PISA); higher = thermal stabilisation; K562 lysate, 10 uM; active = over 0.2 and 3.5 SD of the protein, either way, in both replicates (recomputed)
# nilotinib = compound: Cc1cn(-c2cc(NC(=O)c3ccc(C)c(Nc4nccc(-c5cccnc5)n4)c3)cc(C(F)(F)F)c2)cn1 [nilotinib]
# Outline: (§1)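 Following dounce homogenisation of K562 pellets in PBS pH 7.4 with 1 mM MgCl2, crude extract at 1 mg/mL protein was incubated for 30 min with 10 μM compound. Aliquots were then heated for 3 min over 48°C-58°C and pooled, NP-40 was added to 0.5% at 4°C, and soluble protein was recovered as the supernatant at 21,000xg for 90 min. Channel-sum-equalised TMTpro 16plex LC-MS/MS quantified this protein. Each value, from duplicates, is a log-two fold change in thermal stability relative to solvent controls.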
# [1] = compound: Cc1nc(Nc2n[nH]c3c2CN(C(=O)N[C@H](CN(C)C)c2ccccc2)C3(C)C)c2sccc2n1
# Outline: as §1
# dasatinib = compound: Cc1nc(Nc2ncc(C(=O)Nc3c(C)cccc3Cl)s2)cc(N2CCN(CCO)CC2)n1 [dasatinib]
# Outline: as §1
# [2] = compound: Cc1ncc(-c2ccnc(Nc3ccc(S(C)(=O)=O)cc3)n2)n1C(C)C
# Outline: as §1
# [3] = compound: Cn1cc(-c2ccc3c(c2)CCN3C(=O)Cc2cccc(C(F)(F)F)c2)c2c(N)ncnc21
# Outline: as §1
# quisinostat = compound: Cn1cc(CNCC2CCN(c3ncc(C(=O)NO)cn3)CC2)c2ccccc21 [quisinostat]
# Outline: as §1
# tipifarnib = compound: Cn1cncc1[C@@](N)(c1ccc(Cl)cc1)c1ccc2c(c1)c(-c1cccc(Cl)c1)cc(=O)n2C [tipifarnib]
# Outline: as §1
# [4] = compound: NC(=O)Nc1cc(-c2cccc(F)c2)sc1C(=O)N[C@H]1CCCNC1
# Outline: as §1
# [5] = compound: NC(=O)c1cnc(N[C@@H]2CCCC[C@@H]2N)nc1Nc1cccc(-n2nccn2)c1
# Outline: as §1
# [6] = compound: NC1(c2ccc(-c3nc4ccn5c(=O)[nH]nc5c4cc3-c3ccccc3)cc2)CCC1
# Outline: as §1
# [7] = compound: NCC(=O)Nc1ccc(-n2nc(C(F)(F)F)cc2-c2ccc3c(ccc4ccccc43)c2)cc1
# Outline: as §1
# vorinostat = compound: O=C(CCCCCCC(=O)Nc1ccccc1)NO [vorinostat]
# Outline: as §1
# silmitasertib = compound: O=C(O)c1ccc2c(c1)nc(Nc1cccc(Cl)c1)c1ccncc12 [silmitasertib]
# Outline: as §1
# [8] = compound: O=C1NC(=O)C(c2cnc3ccccn23)=C1c1cn2c3c(cc(F)cc13)CN(C(=O)N1CCCCC1)CC2
# Outline: as §1
# entospletinib = compound: c1cn2cc(-c3ccc4cn[nH]c4c3)nc(Nc3ccc(N4CCOCC4)cc3)c2n1 [entospletinib]
# Outline: as §1
# UniProt P40261, sequence (P40261 whole entry, looked up): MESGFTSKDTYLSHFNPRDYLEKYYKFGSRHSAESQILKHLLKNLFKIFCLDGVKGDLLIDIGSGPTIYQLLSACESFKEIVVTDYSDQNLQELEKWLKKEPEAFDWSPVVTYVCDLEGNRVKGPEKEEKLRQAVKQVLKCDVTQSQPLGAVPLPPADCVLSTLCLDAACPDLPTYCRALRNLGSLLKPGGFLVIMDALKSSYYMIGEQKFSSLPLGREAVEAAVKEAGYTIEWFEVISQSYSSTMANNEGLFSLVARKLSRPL
# UniProt P28331, sequence (P28331 whole entry, looked up): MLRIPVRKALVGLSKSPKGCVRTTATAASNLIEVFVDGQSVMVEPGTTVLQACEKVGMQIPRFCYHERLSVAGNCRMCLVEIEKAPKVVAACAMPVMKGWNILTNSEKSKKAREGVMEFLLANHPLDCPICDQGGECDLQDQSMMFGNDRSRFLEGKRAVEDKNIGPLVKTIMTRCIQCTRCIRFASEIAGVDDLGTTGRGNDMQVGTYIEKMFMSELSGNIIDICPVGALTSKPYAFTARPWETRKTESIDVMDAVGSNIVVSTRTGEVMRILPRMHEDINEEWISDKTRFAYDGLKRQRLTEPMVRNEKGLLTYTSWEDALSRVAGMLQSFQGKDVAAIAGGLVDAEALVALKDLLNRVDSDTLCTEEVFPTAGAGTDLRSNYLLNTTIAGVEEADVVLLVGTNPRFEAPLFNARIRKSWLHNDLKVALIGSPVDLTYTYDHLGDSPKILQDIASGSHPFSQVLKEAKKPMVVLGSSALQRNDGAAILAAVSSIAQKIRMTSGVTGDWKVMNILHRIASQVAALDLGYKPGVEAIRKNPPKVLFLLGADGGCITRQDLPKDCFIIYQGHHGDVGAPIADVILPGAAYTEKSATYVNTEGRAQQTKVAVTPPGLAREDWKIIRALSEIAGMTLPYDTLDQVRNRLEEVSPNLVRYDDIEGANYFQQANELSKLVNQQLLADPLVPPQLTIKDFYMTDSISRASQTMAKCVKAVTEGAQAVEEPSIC
# UniProt Q9BTC8, sequence (Q9BTC8 whole entry, looked up): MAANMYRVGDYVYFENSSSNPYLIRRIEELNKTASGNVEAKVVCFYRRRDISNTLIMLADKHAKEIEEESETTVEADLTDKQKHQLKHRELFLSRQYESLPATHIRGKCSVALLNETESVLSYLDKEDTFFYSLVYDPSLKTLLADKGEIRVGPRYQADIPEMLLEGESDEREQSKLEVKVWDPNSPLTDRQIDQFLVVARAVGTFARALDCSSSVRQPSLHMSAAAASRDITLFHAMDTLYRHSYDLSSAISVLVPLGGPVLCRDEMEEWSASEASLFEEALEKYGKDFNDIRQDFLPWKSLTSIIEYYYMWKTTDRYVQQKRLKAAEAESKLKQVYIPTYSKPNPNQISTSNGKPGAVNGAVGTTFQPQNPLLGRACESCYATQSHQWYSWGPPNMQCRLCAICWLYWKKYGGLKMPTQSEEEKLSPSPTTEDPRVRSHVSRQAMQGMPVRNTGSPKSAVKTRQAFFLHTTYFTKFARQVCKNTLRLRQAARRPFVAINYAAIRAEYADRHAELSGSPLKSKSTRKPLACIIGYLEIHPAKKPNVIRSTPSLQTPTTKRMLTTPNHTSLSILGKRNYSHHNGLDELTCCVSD
# UniProt Q9NQR4, sequence (Q9NQR4 whole entry, looked up): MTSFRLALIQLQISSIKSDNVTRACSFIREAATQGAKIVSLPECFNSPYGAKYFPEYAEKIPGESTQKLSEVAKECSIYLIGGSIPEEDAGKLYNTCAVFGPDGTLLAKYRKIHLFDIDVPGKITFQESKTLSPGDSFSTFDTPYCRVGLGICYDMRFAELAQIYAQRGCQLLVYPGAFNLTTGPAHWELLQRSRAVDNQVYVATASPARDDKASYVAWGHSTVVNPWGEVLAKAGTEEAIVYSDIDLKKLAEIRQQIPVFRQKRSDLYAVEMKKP
# UniProt Q8TD19, sequence (Q8TD19 whole entry, looked up): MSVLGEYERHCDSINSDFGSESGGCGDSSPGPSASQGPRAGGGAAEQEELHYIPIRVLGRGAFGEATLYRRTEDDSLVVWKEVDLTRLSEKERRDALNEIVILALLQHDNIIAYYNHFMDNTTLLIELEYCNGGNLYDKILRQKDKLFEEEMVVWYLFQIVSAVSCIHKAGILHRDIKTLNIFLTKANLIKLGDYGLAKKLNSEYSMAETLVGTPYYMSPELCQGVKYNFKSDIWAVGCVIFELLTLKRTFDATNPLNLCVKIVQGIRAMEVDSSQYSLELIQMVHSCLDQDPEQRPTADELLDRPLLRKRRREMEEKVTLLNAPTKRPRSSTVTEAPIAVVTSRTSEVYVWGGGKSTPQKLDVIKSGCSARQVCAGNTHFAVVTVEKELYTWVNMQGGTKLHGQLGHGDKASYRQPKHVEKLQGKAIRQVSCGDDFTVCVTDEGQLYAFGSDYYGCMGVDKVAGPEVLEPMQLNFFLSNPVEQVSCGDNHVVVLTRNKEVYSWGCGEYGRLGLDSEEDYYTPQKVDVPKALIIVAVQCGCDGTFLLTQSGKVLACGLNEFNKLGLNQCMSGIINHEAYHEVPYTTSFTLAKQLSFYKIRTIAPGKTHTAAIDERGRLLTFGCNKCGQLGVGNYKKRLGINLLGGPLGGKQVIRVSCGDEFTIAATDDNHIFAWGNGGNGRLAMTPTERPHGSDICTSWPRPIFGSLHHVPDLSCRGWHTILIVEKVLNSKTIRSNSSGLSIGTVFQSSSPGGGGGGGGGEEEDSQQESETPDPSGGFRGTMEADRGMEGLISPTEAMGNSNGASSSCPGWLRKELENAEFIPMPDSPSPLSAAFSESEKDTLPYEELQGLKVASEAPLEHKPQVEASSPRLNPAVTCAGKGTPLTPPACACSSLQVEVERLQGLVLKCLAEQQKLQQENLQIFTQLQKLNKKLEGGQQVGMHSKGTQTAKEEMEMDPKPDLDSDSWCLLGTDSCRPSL
# UniProt Q96NT1, sequence (Q96NT1 whole entry, looked up): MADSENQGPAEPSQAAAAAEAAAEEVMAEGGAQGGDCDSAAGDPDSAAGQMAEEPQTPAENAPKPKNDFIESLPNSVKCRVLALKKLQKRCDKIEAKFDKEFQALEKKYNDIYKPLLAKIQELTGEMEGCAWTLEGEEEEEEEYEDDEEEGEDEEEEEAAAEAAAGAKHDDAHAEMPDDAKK
# UniProt Q9BV86, sequence (Q9BV86 whole entry, looked up): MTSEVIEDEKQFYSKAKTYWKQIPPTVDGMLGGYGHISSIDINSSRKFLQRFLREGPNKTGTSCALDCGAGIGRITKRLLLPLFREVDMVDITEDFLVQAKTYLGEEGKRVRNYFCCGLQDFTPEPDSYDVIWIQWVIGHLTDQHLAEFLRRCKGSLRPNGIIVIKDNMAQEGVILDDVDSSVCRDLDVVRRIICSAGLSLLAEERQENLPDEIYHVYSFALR
# UniProt P03886, sequence (P03886 whole entry, looked up): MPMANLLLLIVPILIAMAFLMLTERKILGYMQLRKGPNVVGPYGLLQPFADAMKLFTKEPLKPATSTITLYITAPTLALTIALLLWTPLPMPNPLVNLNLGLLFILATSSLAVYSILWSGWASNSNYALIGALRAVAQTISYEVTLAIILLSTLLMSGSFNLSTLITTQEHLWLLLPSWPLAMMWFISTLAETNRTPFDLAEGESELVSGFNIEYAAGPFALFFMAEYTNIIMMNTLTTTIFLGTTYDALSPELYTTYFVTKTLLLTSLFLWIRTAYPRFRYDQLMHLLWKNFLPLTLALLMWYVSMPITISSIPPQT
Target,log2 fold change (nilotinib),log2 fold change [1],log2 fold change (dasatinib),log2 fold change [2],log2 fold change [3],log2 fold change (quisinostat),log2 fold change (tipifarnib),log2 fold change [4],log2 fold change [5],log2 fold change [6],log2 fold change [7],log2 fold change (vorinostat),log2 fold change (silmitasertib),log2 fold change [8],log2 fold change (entospletinib)
NDUFS1 isoform 2 (UniProt P28331),0.005,-0.001,0.013,-0.021,0.009,0.112,-0.002,-0.018,0.003,0.006,-0.006,0.118,0.032,-0.052,-0.014
NTMT1 (UniProt Q9BV86),-0.033,-0.026,-0.053,0.002,0.047,-0.051,0.012,0.07,-0.049,-0.002,0.008,-0.366 (active),0.026,0.01,0.049
MTA3 (UniProt Q9BTC8),0.034,-0.059,-0.005,-0.019,-0.017,-0.061,0.009,0.03,0.005,-0.047,0.021,-0.278 (active),-0.017,-0.021,0.012
MT-ND1 (UniProt P03886),-0.054,0.005,0.018,-0.074,0.035,-0.094,-0.125,0.033,-0.024,-0.059,0.002,0.072,0.033,0.015,0.121
NNMT (UniProt P40261),-0.044,-0.01,0.058,0.03,0.003,-0.145,-0.008,0.004,0.035,-0.033,0.014,-0.104,0.014,0.03,-0.004
NIT2 (UniProt Q9NQR4),-0.011,0.001,-0.03,-0.021,-0.027,0.004,0.019,0.021,-0.016,-0.023,-0.001,0.346 (active),-0.001,-0.007,0.004
NAP1L5 (UniProt Q96NT1),-0.008,-0.053,0.024,0.045,0.01,0.068,0.054,-0.05,-0.049,0.005,0.023,0.059,0.033,-0.049,0.071
MTHFD1L (UniProt B7ZM99),-0.017,0.028,-0.061,0.002,0.046,-0.055,-0.01,0.074,0.019,-0.017,0.031,-0.408 (active),0.07,0.045,-0.02
NEK9 (UniProt Q8TD19),-0.024,0.13,-0.002,0.007,0.001,-0.042,-0.018,0.033,0.003,-0.026,-0.03,-0.45 (active),0.052,-0.013,0.013
